High-throughput results from PubChem.
Compounds with a hit are over-represented: about 7.3% of the library has one in this group of screens.
FMDV inh: blocks foot and mouth disease virus; Potency, µM (highest dose often 57.9 µM), for the others: top-dose activity change, negative = inhibition, most hits filed as inhibitors; 410,000 compounds, 1.2% hits; AID 1159524; FMDV antiviral cell-based qHTS; calls by dose curve; tested in HEK293T cells; note: read-out not given here; potency is the fitted concentration of half-maximal effect; nearly all actives have a fitted effect of over 45% in size
HCMV inh: inhibitors of human cytomegalovirus; HFF cells, HCMV-luciferase reporter, 72 h; hits give low values; activity change, negative = inhibition, % at 57.5 µM; 410,000 compounds, 4.5% hits; AID 1259415; in the data active = activity change below about -60%; inconclusive = no clear call, values can overlap the other calls; inactive = above about -39%
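After 16 h attachment at 37C, HFF cells received test compound and HCMV-luciferase (1 PFU/cell); reporter luminescence read 72 h later, data normalized against buffer-only and known inhibitor Salinomycin.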
Vaccinia mCherry: vaccinia inhibition (mCherry reporter) | Vaccinia virus mCherry reporter infection, fluorescence | Potency, µM (top dose mostly 36.5 µM), for inactives: top-dose activity change, negative = inhibition, most hits filed as inhibitors | 310,000 compounds, 0.63% hits | AID 720579; calls by dose curve; tested in A549 cells; note: potency is the fitted concentration of half-maximal effect; nearly all actives have a fitted effect of over 35% in size
HCV inh: blocks hepatitis C virus; 340,000 compounds, 3.4% hits; Huh7.5.1 HCVcc-Cre infection, luciferase reporter, 44 h; Potency, µM (doses to about 41.8 µM), inactives show at the highest dose activity change, negative = inhibition, hits mostly inhibitors; active = well fitted inhibition curve with a large enough effect; inconclusive = small, poorly fitted or top-dose-only effect, or another doubt; inactive = no such curve, though single readings can be large or run the other way; note: potency is the fitted concentration of half-maximal effect
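Luciferase read-out (15 sec integration) after a 15 min room-temperature substrate step quantifies HCVcc-Cre infection. Cells, 1,000 per well, had compound added 4 h post-plating, then virus at ~0.5 moi, and were cultured 44 h.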
VACV Venus inh: vaccinia inhibition (Venus reporter). Vaccinia virus Venus reporter expression, fluorescence. Potency, µM (series often up to 36.5 µM), without a hit: top-dose activity change, negative = inhibition, hits mostly inhibitors. 330,000 compounds, 0.46% hits. AID 720580; calls by dose curve; tested in A549 cells; note: potency is the fitted concentration of half-maximal effect; nearly all actives have a fitted effect of over 30% in size
Active calls of the source: *; i = inactive; ? = inconclusive; . = not tested or not shown; + = active, no number; ! = a repeat was not active; [ ] = remark or other dose. % is set by controls: 0 for no effect and ±100 for the full control effect.

SMILES | FMDV inh | HCMV inh | Vaccinia mCherry | HCV inh | VACV Venus inh
CC[C@]12c3[nH]c4cc(CCC(=O)N(C)C)ccc4c3CCN1C(=O)[C@@H](CC(=O)NCc1cccc(C(F)(F)F)c1)C[C@@H]2C(=O)N1CCN(C(=O)C2CC2)CC1 | -14% | 32 | -2% | 0.56µM* | 4%
CCCCCc1c(-c2ccccc2OC)ncn1CCc1ccccc1OC | 25µM* | -83* | ? | . | ?
CC(Sc1nnc(C(C)Oc2ccccc2F)o1)C(=O)NCc1ccc2c(c1)OCO2 (centres undefined) | -18% | -27 | . | 4% | .
COc1ccc(-c2cc3nc(CCl)[nH]c(=O)c3s2)cc1 | 14µM* | 69 | -11% | ? | -8%
O=C1COCc2ccc(-c3ccc(Cl)cc3)cc2N1CCN1CCOCC1 | . | -9 | . | . | .
CCc1ccc(CNC(=O)C2CCCN(c3nnc(C)c4c(C)n(-c5ccccc5)nc34)C2)cc1 (centres undefined) | ? | -108* | -26% | 1% | -18%
O=C(CNC(=O)c1ccco1)OCC(=O)c1ccc([N+](=O)[O-])cc1 | -1% | -64* | i | 1% | -2%
Cc1ccc2[nH]cc(C(c3ccccc3)c3cccs3)c2c1 (centres undefined) | ? | -79* | -3%[7.34 µM] | . | -6%[7.34 µM]
CCN(CC)c1ccc(NC(=S)NC(=O)Cc2ccccc2)cc1 | 11% | -18 | -14% | -28% | -9%
Cc1ccc(NC(=O)CN2C(=O)c3ccccc3C2=O)c(C)c1 | -4% | 14 | ? | 3% | -4%
COC(=O)c1ccc(CNC(=O)C(C)N=C2NS(=O)(=O)c3ccccc32)cc1 (centres undefined) | 5% | -14 | -13% | -2% | -10%
O=C(c1cc2c(=O)oc3ccccc3c2s1)N1CCN(c2ccccc2)CC1 | -16% | 7 | -14% | . | 8%
Cc1cc(/C=C2\SC(=O)N(C)C2=O)c(C)n1-c1ccc(O)cc1 | ? | -69* | . | ? | .
CN(C)CCNC(=O)c1cccc2nc3cccc(F)c3nc12 | -22% | -99* | ? | ? | 3.2µM*
CCOC(=O)C1=C[C@@H](C(C)(C)C)N(S(=O)(=O)c2ccc(C)cc2)[C@H]1c1ccc(OC)cc1 | -16% | -64* | 11% | . | -2%
O=C(C1CCCN(S(=O)(=O)c2cccc3nsnc23)C1)N1CCN(c2cccc(Cl)c2)CC1 (centres undefined) | 11µM* | -86* | ? | . | -27%
CCCCn1c(=O)[nH]c(=O)c2c1nc(-c1ccc(OCCC)c(OCC)c1)n2CCOC | -15% | -28 | i | 25µM* | -10%
O=C(NCCNC(=O)c1ccc(Br)o1)c1cccnc1 | -12% | 157 | -3% | 4% | -5%
COc1ccc(N2CC(O)=C(c3nc(-c4ccccc4)cs3)C2=N)cc1 | -3% | -26 | -6% | -13% | -6%
CC1CCN(c2nc3ccc(C(=O)N4CCN(Cc5ccccc5)CC4)cc3s2)CC1 | ? | ? | ? | 11µM* | ?
Cc1[nH]n(-c2cccc3ccccc23)c(=O)c1/C=N/NC(=O)c1cccc([N+](=O)[O-])c1 | -24% | -101* | i | ? | -11%
N#Cc1cccc(-c2nccc(-n3ccnc3)n2)c1 | -7% | . | . | . | .
COc1ccc(C(=O)CCC(=O)N2CCN(c3cc(C)ccc3C)CC2)cc1 | ? | ? | . | 10µM* | .
COc1cc(NC(=O)C(C)Oc2ccccc2)ccc1NC(=O)COc1ccccc1 (centres undefined) | ? | -6 | ? | ? | ?
CCOc1ccc(NC(=O)CN2CCCC2c2cccs2)cc1S(=O)(=O)N1CCCCC1 (centres undefined) | -7% | ? | -1% | ? | -20%
SMILES | FMDV inh | HCMV inh | Vaccinia mCherry | HCV inh | VACV Venus inh
COc1ccc(Oc2nc3ccccc3n3cccc23)cc1 | -16% | -26 | . | 11µM* | -24%
C=CCn1c(N)c(C(=O)Nc2ccc(C)cc2)sc1=S | 74% | -91* | ? | -9% | -6%
Cc1cccc(NC(=O)Nc2ccc([N+](=O)[O-])cc2)n1 | 29% | -62* | . | -11% | .
CCC(=O)N1CCCC(C)(C(=O)NS(=O)(=O)c2ccccc2Cl)C1 (centres undefined) | -8% | 3 | 4% | . | 5%
Oc1ccccc1CNc1ccc(Br)cn1 | 0% | -105* | . | ? | 14µM*
CCN(c1ccccc1)S(=O)(=O)c1cc(C(=O)NCC(c2ccco2)N2CCCCC2)ccc1C (centres undefined) | 0% | -19 | ? | ? | -27%
COc1ccc(N(CC(=O)NCc2ccc(C)cc2)S(=O)(=O)c2c(C)[nH]c(=O)[nH]c2=O)cc1 | -13% | +! | -4% | 20% | 4%
COc1ccc(CN2C(=O)c3ccccc3C(/C=N\OCc3ccc(F)cc3)C2=O)cc1 (centres undefined) | ? | -91* | . | 3% | 6%
O=C(Nc1ccc(N2CCOCC2)cc1)c1cc2c(s1)CCCCC2 | -1% | -25 | -23% | 11µM* | -20%
CCOc1ccc(Cc2onc3c2C(=O)CCC3)cc1OCC | -19% | -89* | 1% | ? | -7%
COCCNC(=S)N(CCc1c(C)[nH]c2ccc(F)cc12)Cc1ccc(C)cc1 | -6% | -13 | -27% | 14µM* | -7%
CCOC(=O)N1CCc2c(sc3c2c(=O)n(Cc2ccccc2)c(=O)n3Cc2cccc(Cl)c2)C1 | -21% | 10 | -24% | . | -19%
CC(C)c1cccc(-c2ccc3c(c2)S(=O)(=O)c2cccc(C(=O)NCc4ccccc4Cl)c2C3=O)c1 | -28% | . | ? | -4% | 13µM*
CCOC(=O)c1cc([N+](=O)[O-])cc([N+](=O)[O-])c1Sc1ncnc2nc[nH]c12 | 22µM* | 15 | ? | ? | -19%
Cc1cc(N(C)C)c(C)cc1/C=C/c1ccnc2ccccc12 | . | . | -26% | . | 12%
O=C(NCCCN1CCCC1=O)C1CCN(S(=O)(=O)c2ccc(Cl)cc2)CC1 | -3% | 9 | . | 20% | .
Cc1ccc(S(=O)(=O)N2CCSCCSCCSCCSCC2)cc1 | -14% | ? | i | -24% | -11%
COc1cc(Cl)c(C)cc1NC(=O)Cn1ncc2c(=O)oc3ccccc3c21 | -22% | 3 | -18% | . | -14%
COc1ccc(-c2cc(NCc3ccc(C)cc3)n3cnnc3n2)cc1 | ? | -20 | -25% | . | -9%
COc1ccc(-c2cn[nH]c2-c2ccc(OC)cc2O)cc1 | -18% | -65* | ? | ? | -25%
COc1ccc(C(=O)Nc2nc(-c3ccc([N+](=O)[O-])cc3)c(-c3ccccc3)s2)cc1 | ? | -18 | . | 6.3µM* | 2%
COc1ccccc1-c1cn[nH]c1-c1ccc(OCc2ccccc2)cc1O | ? | -25 | ? | -19% | -1%
O=S(=O)(Cc1ccccc1)c1cnc2ccccc2n1 | 11µM* | -33 | . | 5% | -12%
COC(=O)c1c(C)oc2ccc(N(C(=O)c3ccncc3)S(=O)(=O)c3ccc(Br)cc3)cc12 | -19% | -28 | -11% | . | -22%
CCOC(=O)c1cccc(NC(=O)C2CCN(S(=O)(=O)c3cccs3)CC2)c1 | 25µM* | -18 | . | ? | .
CC(C)n1c(SCC(=O)Nc2nncs2)nnc1-c1ccco1 | -15% | . | -4% | 23% | -18%
